Measurements taken from ChEMBL document CHEMBL1961873, “Compounds: GSK PKIS; Assays: Nanosyn kinase panel” (2012).

Key:
[1] = biological target: Calcium/calmodulin-dependent protein kinase type II subunit alpha (Homo sapiens) (UniProt Q9UQM7); conditions: at 1 µM;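 note: reported value is a mean percent inhibition of CAMK2A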
[2] = biological target: Calcium/calmodulin-dependent protein kinase type II subunit delta (Homo sapiens) (UniProt Q13557); conditions: at 0.1 µM
[3] = biological target: Calcium/calmodulin-dependent protein kinase type II subunit delta (Homo sapiens) (UniProt Q13557); conditions: at 1 µM
[4] = biological target: T1, Calcium/calmodulin-dependent protein kinase type IV (Homo sapiens) (UniProt Q16566); conditions: at 0.1 µM
T1 sequence (whole entry): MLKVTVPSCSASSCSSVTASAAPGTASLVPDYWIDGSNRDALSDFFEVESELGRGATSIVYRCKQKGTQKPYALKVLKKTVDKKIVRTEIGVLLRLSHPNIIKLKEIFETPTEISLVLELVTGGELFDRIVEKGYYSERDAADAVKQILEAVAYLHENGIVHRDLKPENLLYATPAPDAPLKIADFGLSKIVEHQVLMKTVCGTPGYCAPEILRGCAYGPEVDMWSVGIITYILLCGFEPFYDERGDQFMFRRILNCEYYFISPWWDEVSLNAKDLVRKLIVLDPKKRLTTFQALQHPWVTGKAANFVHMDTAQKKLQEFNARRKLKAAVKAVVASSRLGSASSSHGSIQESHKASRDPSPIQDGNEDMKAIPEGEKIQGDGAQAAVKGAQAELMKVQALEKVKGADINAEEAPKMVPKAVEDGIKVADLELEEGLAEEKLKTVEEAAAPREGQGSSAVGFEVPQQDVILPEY

[5] = biological target: T1, Calcium/calmodulin-dependent protein kinase type IV (Homo sapiens); conditions: at 1 µM
[6] = biological target: T2, Serine/threonine-protein kinase Chk1 (Homo sapiens) (UniProt O14757); conditions: at 0.1 µM
T2 sequence (whole entry): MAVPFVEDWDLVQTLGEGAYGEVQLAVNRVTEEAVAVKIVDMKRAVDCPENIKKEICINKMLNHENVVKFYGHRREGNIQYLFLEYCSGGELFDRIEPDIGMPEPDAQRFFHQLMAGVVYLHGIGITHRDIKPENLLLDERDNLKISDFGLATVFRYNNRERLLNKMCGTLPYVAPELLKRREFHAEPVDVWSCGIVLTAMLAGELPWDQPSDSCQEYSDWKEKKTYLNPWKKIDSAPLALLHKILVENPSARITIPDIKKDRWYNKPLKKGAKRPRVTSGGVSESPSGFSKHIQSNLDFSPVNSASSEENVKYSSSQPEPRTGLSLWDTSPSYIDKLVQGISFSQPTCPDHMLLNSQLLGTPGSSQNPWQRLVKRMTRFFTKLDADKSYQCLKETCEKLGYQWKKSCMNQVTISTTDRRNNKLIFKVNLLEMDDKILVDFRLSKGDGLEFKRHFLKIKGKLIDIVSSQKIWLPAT

[7] = biological target: T2, Serine/threonine-protein kinase Chk1 (Homo sapiens); conditions: at 1 µM
[8] = biological target: Serine/threonine-protein kinase Chk2 (Homo sapiens) (UniProt O96017); conditions: at 0.1 µM
Sequence of Serine/threonine-protein kinase Chk2 (Homo sapiens) (O96017 whole entry): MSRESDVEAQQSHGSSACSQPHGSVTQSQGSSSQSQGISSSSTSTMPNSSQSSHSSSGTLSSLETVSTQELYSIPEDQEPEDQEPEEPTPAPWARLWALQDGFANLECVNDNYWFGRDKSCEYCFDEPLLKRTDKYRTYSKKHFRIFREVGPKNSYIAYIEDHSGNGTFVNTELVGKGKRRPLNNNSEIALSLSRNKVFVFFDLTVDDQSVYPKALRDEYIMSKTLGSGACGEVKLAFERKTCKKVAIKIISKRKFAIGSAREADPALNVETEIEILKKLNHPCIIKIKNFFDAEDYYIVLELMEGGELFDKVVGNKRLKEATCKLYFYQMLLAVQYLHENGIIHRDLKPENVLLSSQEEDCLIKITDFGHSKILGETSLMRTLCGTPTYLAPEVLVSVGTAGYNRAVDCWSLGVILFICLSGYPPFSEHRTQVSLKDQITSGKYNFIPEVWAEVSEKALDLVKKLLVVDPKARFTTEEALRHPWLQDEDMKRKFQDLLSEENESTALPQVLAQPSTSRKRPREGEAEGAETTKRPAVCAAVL

[9] = biological target: Serine/threonine-protein kinase Chk2 (Homo sapiens) (UniProt O96017); conditions: at 1 µM
[10] = biological target: Death-associated protein kinase 1 (Homo sapiens) (UniProt P53355); conditions: at 0.1 µM
Sequence of Death-associated protein kinase 1 (Homo sapiens) (P53355 whole entry, looked up): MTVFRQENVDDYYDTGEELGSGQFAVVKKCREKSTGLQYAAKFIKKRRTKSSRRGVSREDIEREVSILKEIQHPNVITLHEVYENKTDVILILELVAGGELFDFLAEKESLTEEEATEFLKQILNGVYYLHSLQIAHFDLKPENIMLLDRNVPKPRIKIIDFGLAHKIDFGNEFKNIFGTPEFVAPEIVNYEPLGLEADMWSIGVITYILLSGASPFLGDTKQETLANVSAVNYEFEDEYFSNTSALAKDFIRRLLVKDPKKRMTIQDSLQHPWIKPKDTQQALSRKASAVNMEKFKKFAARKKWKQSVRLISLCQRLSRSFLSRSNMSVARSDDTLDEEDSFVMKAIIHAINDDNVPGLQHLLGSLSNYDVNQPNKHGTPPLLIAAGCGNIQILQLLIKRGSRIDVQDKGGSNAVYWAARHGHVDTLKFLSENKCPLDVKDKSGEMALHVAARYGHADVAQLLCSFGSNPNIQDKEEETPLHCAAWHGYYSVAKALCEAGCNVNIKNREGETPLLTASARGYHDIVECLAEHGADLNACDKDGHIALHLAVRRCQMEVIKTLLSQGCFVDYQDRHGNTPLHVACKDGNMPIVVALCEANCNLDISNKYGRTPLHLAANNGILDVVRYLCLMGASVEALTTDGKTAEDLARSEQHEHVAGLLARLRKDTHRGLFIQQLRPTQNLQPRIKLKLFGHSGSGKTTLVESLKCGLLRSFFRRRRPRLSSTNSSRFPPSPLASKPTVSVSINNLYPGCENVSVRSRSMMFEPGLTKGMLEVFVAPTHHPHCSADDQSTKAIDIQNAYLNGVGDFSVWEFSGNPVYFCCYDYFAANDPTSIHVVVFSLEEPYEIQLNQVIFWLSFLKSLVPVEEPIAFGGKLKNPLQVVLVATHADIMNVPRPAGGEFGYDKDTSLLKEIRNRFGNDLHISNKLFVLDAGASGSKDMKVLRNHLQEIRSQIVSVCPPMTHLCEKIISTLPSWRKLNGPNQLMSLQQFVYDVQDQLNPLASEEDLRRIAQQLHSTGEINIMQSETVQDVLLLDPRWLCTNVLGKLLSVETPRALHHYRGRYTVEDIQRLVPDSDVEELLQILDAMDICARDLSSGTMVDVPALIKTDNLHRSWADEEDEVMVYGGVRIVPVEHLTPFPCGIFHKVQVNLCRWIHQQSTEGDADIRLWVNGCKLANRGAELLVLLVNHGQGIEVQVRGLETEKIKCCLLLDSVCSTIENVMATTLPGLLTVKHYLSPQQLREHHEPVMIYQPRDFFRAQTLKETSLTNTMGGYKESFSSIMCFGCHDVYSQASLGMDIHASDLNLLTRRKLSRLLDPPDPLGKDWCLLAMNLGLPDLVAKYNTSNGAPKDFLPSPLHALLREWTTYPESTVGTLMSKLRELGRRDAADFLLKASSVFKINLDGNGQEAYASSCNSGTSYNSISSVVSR

[11] = biological target: Death-associated protein kinase 1 (Homo sapiens) (UniProt P53355); conditions: at 1 µM
[12] = biological target: T3, Serine/threonine-protein kinase DCLK2 (Homo sapiens) (UniProt Q8N568); conditions: at 0.1 µM
T3 sequence (whole entry): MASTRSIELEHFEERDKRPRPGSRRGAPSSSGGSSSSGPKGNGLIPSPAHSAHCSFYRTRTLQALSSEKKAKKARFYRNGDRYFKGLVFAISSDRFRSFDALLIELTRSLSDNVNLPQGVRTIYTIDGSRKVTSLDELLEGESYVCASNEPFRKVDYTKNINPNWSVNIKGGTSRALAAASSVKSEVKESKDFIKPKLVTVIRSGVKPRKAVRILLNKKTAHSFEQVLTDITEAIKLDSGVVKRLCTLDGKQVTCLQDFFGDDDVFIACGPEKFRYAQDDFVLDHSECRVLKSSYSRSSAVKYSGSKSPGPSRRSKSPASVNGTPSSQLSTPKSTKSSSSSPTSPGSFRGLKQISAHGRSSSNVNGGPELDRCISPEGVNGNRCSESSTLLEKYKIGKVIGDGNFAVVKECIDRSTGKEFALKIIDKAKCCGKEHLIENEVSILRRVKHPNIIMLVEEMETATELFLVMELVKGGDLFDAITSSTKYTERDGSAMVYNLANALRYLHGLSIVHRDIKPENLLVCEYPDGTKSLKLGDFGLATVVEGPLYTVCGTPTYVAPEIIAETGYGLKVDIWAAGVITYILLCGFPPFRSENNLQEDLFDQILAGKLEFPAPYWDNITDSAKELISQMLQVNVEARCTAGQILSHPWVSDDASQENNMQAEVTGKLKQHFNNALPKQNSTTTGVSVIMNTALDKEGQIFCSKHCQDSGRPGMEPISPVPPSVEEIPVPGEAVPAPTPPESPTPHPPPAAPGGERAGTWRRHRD

[13] = biological target: T3, Serine/threonine-protein kinase DCLK2 (Homo sapiens); conditions: at 1 µM
[14] = biological target: MAP kinase-activated protein kinase 2 (Homo sapiens) (UniProt P49137); conditions: at 0.1 µM
Sequence of MAP kinase-activated protein kinase 2 (Homo sapiens) (P49137 whole entry, looked up): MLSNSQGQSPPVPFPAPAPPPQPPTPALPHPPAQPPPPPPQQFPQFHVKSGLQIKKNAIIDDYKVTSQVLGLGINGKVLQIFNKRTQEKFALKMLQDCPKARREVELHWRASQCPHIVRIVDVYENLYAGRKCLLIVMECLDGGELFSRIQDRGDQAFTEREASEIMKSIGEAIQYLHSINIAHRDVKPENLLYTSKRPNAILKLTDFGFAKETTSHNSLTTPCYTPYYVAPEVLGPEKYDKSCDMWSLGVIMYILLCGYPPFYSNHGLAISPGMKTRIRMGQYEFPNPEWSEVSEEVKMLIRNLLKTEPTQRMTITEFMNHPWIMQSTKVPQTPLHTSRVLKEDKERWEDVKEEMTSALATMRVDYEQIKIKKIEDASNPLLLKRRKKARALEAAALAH

[15] = biological target: MAP kinase-activated protein kinase 2 (Homo sapiens) (UniProt P49137); conditions: at 1 µM
[16] = biological target: MAP kinase-activated protein kinase 3 (Homo sapiens) (UniProt Q16644); conditions: at 0.1 µM
Sequence of MAP kinase-activated protein kinase 3 (Homo sapiens) (Q16644 whole entry, looked up): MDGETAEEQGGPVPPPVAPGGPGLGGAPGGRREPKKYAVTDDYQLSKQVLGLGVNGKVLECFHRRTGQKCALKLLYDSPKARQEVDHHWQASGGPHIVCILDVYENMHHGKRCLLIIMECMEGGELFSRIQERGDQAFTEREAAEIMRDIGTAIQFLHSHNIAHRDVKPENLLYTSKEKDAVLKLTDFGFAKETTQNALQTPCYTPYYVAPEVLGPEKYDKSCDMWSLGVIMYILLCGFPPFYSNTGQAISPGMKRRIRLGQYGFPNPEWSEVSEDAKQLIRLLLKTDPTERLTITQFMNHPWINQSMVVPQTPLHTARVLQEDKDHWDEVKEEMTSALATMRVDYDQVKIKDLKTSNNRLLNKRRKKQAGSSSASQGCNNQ

[17] = biological target: MAP kinase-activated protein kinase 3 (Homo sapiens) (UniProt Q16644); conditions: at 1 µM
[18] = biological target: Serine/threonine-protein kinase MARK1 (Homo sapiens) (UniProt Q9P0L2); conditions: at 0.1 µM
[19] = biological target: Serine/threonine-protein kinase MARK1 (Homo sapiens) (UniProt Q9P0L2); conditions: at 1 µM
[20] = biological target: MAP/microtubule affinity-regulating kinase 3 (Homo sapiens) (UniProt P27448); conditions: at 0.1 µM;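 note: mean percent inhibition of MARK3 kinase activity, measured within the GSK PKIS screening panel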
Sequence of MAP/microtubule affinity-regulating kinase 3 (Homo sapiens) (P27448 whole entry, looked up): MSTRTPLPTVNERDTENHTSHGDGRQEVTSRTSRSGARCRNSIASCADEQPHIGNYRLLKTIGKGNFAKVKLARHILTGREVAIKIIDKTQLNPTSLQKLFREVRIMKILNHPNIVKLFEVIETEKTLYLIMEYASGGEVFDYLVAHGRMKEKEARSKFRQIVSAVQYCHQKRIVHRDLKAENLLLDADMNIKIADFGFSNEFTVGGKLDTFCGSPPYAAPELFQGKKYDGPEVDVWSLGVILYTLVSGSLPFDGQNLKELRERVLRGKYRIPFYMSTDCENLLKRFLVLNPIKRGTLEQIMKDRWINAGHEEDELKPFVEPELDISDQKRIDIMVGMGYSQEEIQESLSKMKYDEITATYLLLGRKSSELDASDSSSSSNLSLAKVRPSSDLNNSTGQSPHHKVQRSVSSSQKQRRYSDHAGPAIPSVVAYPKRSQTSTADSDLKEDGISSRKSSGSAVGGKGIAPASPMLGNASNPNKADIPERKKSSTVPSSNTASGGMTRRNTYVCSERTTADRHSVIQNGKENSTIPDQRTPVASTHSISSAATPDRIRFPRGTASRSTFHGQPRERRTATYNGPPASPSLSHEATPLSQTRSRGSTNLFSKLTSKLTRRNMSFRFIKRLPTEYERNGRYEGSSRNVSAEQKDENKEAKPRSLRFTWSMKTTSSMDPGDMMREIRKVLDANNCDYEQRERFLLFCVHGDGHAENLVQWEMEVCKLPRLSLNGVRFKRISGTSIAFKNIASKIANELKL

Sequence of Calcium/calmodulin-dependent protein kinase type II subunit delta (Homo sapiens) (Q13557 whole entry): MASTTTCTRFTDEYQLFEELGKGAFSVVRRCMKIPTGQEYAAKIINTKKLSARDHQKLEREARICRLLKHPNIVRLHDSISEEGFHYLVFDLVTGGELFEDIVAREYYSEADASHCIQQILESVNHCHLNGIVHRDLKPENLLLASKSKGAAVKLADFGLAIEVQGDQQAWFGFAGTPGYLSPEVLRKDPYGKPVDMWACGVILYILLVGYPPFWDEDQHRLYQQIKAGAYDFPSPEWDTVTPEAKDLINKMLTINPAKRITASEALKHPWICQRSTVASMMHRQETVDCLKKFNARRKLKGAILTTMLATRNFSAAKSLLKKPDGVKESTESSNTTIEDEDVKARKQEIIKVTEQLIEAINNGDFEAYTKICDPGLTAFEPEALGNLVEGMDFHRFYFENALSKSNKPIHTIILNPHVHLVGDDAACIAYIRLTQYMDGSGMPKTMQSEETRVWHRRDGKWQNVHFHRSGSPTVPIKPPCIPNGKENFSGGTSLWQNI
Sequence of Calcium/calmodulin-dependent protein kinase type II subunit alpha (Homo sapiens) (Q9UQM7 whole entry): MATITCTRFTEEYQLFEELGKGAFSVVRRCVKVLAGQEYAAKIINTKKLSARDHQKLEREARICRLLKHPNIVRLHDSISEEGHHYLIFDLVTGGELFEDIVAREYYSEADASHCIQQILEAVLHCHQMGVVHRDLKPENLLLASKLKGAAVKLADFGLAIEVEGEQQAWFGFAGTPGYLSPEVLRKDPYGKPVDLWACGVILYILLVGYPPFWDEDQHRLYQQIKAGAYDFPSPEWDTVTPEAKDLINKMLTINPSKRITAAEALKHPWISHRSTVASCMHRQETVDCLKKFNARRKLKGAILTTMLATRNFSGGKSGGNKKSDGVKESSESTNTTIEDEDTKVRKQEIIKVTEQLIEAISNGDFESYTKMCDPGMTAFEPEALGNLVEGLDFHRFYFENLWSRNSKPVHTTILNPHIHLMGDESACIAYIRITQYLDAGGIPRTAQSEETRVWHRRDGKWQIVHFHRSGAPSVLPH

Q: Which inhibition [1] does the source give for N#Cc1ccc(Oc2nccc(-c3c(-c4ccc(F)cc4)ncn3C3CCNCC3)n2)cc1 here?
A: Its inhibition is 0.01%.

Q: And the inhibition [2]?
A: The inhibition was 3.46%.

Q: What about the inhibition [3] of the same compound?
A: Its inhibition is 5.08%.

Q: And the inhibition [4]?
A: The inhibition was -1.84%.

Q: What about the inhibition [5] of the same compound?
A: Its inhibition is 6.38%.

Q: What about the inhibition [6] of the same compound?
A: Its inhibition is 1.81%.

Q: What about the inhibition [7] of the same compound?
A: Its inhibition is -0.27%.

Q: What about the inhibition [8] of the same compound?
A: Its inhibition is 4.28%.

Q: And the inhibition [9]?
A: Its inhibition is 4.2%.

Q: What about the inhibition [10] of the same compound?
A: Its inhibition is 2.55%.

Q: And the inhibition [11]?
A: The inhibition was -0.22%.

Q: And the inhibition [12]?
A: The inhibition was 1.3%.

Q: And the inhibition [13]?
A: Its inhibition is 3.06%.

Q: And the inhibition [14]?
A: The inhibition was 1.77%.

Q: And the inhibition [15]?
A: The inhibition was 1.32%.

Q: What about the inhibition [16] of the same compound?
A: Its inhibition is 13.9%.

Q: And the inhibition [17]?
A: The inhibition was 30.8%.

Q: What about the inhibition [18] of the same compound?
A: Its inhibition is 0.23%.

Q: What about the inhibition [19] of the same compound?
A: The inhibition was 3.06%.

Q: And the inhibition [20]?
A: The inhibition was 1.6%.

Q: What does the source list for COc1ccc(-c2ccc3c(NC(=O)C4CC4)n[nH]c3n2)cc1?
A: inhibition [1]: 0.75%; inhibition [2]: 0.17%; inhibition [3]: 1.7%; inhibition [4]: -1.51%; inhibition [5]: -2.95%; inhibition [6]: 2.25%; inhibition [7]: 1.88%; inhibition [8]: 0.78%; inhibition [9]: 1.92%; inhibition [10]: 2.58%; inhibition [11]: 3.76%; inhibition [12]: -1.52%; inhibition [13]: 2.41%; inhibition [14]: 1.32%; inhibition [15]: 1.4%; inhibition [16]: 1.44%; inhibition [17]: 3.8%; inhibition [18]: 1.93%; inhibition [19]: 5.02%; inhibition [20]: 2.03%

Q: Which results are given for O=C1Nc2ccccc2/C1=C/Nc1ccc(-n2cncn2)cc1?
A: inhibition [1]: 4.05%; inhibition [2]: 2.3%; inhibition [3]: 6.83%; inhibition [4]: -0.87%; inhibition [5]: -2.92%; inhibition [6]: 1.77%; inhibition [7]: 13.5%; inhibition [8]: 3.98%; inhibition [9]: 14.9%; inhibition [10]: 5.75%; inhibition [11]: 7.29%; inhibition [12]: 1.71%; inhibition [13]: -2.02%; inhibition [14]: 2.96%; inhibition [15]: 2.54%; inhibition [16]: 3.98%; inhibition [17]: 3.15%; inhibition [18]: 5.86%; inhibition [19]: 25.4%; inhibition [20]: 3.28%
